Source: the supplement of paper PMC10849652
The full data set covers some 8,800 targets. This sample favours those with a hit. About 0.5% of all pairs of compound and target were hits.

compound: CCCS(=O)(=O)Nc1ccc(F)c(C(=O)c2c[nH]c3ncc(Cl)cc23)c1F; experiment: log2 fold change, soluble protein after heating vs DMSO (PISA); higher = thermal stabilisation; K562 lysate, 10 uM; active = over 0.2 and 3.5 SD of the protein, either way, in both replicates (recomputed)
Summary of the method: (§1)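 Pellets of K562 cells were dounce-homogenised in PBS pH 7.4 with 1 mM MgCl2, and the crude extract was held at 1 mg/mL protein for a 30 min treatment with 10 μM compound. Aliquots were heated for 3 min over 48°C-58°C and pooled before NP-40 was added to 0.5% at 4°C. The supernatant from 21,000xg for 90 min was quantified by TMTpro 16plex LC-MS/MS with channel sums equalised. Values are reported from duplicates as log-two fold change in thermal stability relative to solvent controls.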

Sequence of UniProt O76041 (O76041 whole entry, looked up): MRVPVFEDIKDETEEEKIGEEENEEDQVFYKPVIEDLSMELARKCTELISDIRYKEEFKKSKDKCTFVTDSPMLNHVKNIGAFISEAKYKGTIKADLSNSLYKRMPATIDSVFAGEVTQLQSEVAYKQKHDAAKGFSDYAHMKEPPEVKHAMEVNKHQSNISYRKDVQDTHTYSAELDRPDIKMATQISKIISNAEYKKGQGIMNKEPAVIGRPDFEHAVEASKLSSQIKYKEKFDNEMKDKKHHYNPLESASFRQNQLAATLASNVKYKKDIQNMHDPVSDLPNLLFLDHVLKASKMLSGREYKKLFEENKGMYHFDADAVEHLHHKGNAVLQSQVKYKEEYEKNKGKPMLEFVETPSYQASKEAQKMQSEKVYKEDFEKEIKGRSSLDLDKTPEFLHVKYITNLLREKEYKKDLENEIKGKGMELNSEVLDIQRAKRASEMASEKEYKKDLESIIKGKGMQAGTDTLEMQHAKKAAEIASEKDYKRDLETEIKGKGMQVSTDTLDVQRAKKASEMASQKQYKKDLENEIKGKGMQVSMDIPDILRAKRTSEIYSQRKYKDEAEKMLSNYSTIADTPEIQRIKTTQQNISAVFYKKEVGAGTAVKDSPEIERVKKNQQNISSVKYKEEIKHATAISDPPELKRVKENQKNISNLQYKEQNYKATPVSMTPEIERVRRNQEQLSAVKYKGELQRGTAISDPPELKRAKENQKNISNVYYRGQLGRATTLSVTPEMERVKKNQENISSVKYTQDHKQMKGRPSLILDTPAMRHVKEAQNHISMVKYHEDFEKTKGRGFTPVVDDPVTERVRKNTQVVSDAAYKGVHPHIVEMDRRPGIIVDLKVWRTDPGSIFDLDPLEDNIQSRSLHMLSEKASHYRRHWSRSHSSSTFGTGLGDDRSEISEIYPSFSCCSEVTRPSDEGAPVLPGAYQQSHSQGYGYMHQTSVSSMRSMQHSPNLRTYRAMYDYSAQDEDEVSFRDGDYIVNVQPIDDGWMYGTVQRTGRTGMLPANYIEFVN
Sequence of UniProt Q92621 (Q92621 whole entry, looked up): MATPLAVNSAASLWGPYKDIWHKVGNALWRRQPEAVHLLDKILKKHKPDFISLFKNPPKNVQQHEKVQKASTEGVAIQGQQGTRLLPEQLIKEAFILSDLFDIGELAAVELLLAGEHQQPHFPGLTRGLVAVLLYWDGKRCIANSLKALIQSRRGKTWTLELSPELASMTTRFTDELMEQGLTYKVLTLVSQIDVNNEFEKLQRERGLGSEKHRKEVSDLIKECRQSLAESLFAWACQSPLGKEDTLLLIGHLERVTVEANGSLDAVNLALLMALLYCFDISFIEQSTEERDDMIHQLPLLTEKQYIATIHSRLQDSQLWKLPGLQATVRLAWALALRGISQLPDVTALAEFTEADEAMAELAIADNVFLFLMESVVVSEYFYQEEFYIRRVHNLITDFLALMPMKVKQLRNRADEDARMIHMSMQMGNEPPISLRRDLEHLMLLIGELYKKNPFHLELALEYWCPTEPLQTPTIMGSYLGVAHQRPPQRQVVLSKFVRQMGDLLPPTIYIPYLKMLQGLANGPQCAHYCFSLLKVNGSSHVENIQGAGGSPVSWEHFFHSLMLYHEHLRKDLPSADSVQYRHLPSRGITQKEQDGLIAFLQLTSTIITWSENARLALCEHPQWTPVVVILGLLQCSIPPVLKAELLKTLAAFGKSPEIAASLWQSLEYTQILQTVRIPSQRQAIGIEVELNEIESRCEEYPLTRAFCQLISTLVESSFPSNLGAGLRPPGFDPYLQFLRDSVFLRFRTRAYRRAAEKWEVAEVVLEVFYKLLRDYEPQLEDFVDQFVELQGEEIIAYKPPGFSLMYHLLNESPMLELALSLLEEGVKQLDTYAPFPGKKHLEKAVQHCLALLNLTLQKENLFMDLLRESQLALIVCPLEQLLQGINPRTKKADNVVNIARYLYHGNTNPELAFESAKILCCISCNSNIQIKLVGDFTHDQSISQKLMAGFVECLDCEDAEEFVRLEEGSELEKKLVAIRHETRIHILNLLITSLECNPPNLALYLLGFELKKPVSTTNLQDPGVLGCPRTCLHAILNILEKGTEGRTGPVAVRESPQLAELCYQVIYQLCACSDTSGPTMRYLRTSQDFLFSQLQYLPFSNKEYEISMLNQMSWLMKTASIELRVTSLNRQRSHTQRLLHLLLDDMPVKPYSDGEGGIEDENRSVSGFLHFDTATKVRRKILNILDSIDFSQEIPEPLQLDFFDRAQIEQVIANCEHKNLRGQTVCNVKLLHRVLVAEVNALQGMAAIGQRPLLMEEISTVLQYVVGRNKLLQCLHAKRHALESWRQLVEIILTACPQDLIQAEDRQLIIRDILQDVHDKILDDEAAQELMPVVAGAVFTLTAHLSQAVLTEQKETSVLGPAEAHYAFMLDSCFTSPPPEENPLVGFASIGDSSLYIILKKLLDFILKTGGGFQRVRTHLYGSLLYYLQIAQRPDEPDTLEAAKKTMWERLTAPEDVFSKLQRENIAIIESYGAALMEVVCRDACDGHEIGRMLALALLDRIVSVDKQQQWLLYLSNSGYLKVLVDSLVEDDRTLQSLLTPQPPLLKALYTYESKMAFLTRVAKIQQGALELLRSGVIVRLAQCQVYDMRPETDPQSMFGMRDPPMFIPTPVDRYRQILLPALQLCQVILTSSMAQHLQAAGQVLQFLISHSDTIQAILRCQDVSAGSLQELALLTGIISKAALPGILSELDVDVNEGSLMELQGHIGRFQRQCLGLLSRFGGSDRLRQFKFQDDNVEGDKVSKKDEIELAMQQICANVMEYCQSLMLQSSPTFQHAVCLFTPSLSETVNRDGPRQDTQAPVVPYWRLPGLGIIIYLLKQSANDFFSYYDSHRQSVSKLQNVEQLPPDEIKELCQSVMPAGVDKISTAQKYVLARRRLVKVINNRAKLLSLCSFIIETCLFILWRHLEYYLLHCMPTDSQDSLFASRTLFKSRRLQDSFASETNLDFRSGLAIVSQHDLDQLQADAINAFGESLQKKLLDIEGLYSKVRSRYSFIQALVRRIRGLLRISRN
Sequence of UniProt Q9Y6C9 (Q9Y6C9 whole entry, looked up): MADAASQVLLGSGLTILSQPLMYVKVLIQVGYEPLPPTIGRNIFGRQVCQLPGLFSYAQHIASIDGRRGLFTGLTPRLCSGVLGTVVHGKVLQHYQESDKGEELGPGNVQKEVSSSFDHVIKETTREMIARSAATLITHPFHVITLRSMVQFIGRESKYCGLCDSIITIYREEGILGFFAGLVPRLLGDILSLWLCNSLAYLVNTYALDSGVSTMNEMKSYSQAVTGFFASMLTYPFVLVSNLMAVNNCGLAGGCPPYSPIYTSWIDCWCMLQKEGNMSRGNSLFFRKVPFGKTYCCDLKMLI
Sequence of UniProt Q504Q3 (Q504Q3 whole entry, looked up): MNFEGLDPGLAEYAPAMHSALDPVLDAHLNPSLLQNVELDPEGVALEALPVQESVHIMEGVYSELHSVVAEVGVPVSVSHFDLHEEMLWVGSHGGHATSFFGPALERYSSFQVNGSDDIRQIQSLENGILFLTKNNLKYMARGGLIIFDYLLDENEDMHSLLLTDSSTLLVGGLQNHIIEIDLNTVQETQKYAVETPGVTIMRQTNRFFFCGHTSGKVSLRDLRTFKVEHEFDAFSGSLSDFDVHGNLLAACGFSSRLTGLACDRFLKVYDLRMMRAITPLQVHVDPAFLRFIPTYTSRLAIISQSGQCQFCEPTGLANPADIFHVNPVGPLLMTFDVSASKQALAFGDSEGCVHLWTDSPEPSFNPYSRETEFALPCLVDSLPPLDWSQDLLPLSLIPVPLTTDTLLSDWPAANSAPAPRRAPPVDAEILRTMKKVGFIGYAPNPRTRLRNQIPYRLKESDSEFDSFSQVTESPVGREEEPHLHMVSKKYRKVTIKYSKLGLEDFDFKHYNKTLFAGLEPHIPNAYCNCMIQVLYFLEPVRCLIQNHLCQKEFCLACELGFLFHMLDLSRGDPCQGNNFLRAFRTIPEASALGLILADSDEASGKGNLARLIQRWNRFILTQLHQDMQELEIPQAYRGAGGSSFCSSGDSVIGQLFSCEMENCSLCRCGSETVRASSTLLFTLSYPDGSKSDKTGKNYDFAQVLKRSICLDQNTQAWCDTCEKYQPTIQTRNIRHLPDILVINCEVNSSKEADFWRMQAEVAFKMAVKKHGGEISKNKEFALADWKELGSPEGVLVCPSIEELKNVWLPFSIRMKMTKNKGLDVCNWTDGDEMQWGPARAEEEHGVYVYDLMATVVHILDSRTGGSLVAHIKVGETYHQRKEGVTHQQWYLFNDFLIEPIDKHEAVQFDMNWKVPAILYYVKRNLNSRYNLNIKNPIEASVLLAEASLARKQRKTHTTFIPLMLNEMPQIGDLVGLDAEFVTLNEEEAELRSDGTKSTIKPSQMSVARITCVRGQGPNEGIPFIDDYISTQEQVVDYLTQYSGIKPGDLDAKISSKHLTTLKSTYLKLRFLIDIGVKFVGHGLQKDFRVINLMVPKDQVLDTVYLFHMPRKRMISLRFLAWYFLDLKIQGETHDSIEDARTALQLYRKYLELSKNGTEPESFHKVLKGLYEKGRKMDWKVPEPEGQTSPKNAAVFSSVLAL
Sequence of UniProt Q9HBL8 (Q9HBL8 whole entry, looked up): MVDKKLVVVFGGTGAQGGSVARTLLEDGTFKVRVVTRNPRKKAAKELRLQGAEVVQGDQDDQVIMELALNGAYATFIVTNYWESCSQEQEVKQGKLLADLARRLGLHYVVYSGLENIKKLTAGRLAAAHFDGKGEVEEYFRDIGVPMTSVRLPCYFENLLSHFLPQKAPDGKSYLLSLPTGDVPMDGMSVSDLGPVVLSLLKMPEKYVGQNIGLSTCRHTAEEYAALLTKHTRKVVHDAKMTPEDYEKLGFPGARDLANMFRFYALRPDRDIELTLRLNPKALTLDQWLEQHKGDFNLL
Sequence of UniProt Q9Y5N5 (Q9Y5N5 whole entry, looked up, one chain of several): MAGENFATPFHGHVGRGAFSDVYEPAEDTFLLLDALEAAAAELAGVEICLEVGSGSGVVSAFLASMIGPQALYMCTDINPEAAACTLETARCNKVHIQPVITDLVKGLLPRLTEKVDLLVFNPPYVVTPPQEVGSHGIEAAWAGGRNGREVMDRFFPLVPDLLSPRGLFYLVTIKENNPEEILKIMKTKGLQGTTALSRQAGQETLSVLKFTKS

log2 fold change, inactive:
MRPS12 (UniProt O15235) 0.035
NOSIP (UniProt Q9Y314) 0.034
N6AMT1 (UniProt Q9Y5N5) -0.016
NEBL isoform 2 (UniProt O76041) 0.009
NAT1 (UniProt P18440) -0.003
NUMBL (UniProt Q9Y6R0) 0.014
NDUFAF5 (UniProt Q5TEU4) 0.007
ORC3 isoform 2 (UniProt Q9UBD5) -0.008
PAK1 (UniProt Q13153) 0.001
OLA1 (UniProt Q9NTK5) 0.001
OARD1 (UniProt Q9Y530) 0.004
NIPBL (UniProt Q6KC79) 0.091
MTA1 (UniProt Q13330) 0.011
MYH11 isoform 2 (UniProt P35749) 0.016
PANK2 (UniProt Q9BZ23) -0.036
NPTN (UniProt Q9Y639) -0.042
NEBL (UniProt O76041) -0.027
NT5DC2 isoform 2 (UniProt Q9H857) 0.069
NFATC1 (UniProt O95644) 0.058
NUP93 (UniProt Q8N1F7) 0.014
MTCH2 (UniProt Q9Y6C9) 0.008
MTA2 (UniProt O94776) 0.018
NONO (UniProt Q15233) 0.018
NCAPG2 (UniProt Q86XI2) 0.044
NF1 (UniProt P21359) 0.024
NIPSNAP3A (UniProt Q9UFN0) 0.018
PAN2 isoform 2 (UniProt Q504Q3) 0.031
NUP205 (UniProt Q92621) 0.017
NBN (UniProt O60934) 0.011
NCAPD2 (UniProt Q15021) 0.014
NEK9 (UniProt Q8TD19) 0.054
NMRAL1 (UniProt Q9HBL8) -0.023
OSBP2 (UniProt Q969R2) -0.014
NLRP2 (UniProt Q9NX02) -0.003
NUF2 (UniProt Q9BZD4) 0.016
NR3C1 isoform 3 (UniProt P04150) 0.027

compound: CCN(CCCOc1ccc2c(Nc3cc(CC(=O)Nc4cccc(F)c4)[nH]n3)ncnc2c1)CCOP(=O)(O)O [barasertib]; experiment: as above
Summary of the method: as §1

log2 fold change, inactive:
MRPS12 (UniProt O15235) 0.003
NOSIP (UniProt Q9Y314) 0.012
N6AMT1 (UniProt Q9Y5N5) 0.113
NEBL isoform 2 (UniProt O76041) -0.078
NAT1 (UniProt P18440) -0.104
NUMBL (UniProt Q9Y6R0) -0.005
NDUFAF5 (UniProt Q5TEU4) -0.032
ORC3 isoform 2 (UniProt Q9UBD5) 0.022
PAK1 (UniProt Q13153) -0.001
OLA1 (UniProt Q9NTK5) 0.012
OARD1 (UniProt Q9Y530) -0.01
NIPBL (UniProt Q6KC79) 0.017
MTA1 (UniProt Q13330) 0.008
MYH11 isoform 2 (UniProt P35749) 0.016
PANK2 (UniProt Q9BZ23) -0.047
NPTN (UniProt Q9Y639) 0.007
NEBL (UniProt O76041) 0.066
NT5DC2 isoform 2 (UniProt Q9H857) 0.001
NFATC1 (UniProt O95644) -0.015
NUP93 (UniProt Q8N1F7) 0.036
MTCH2 (UniProt Q9Y6C9) -0.02
MTA2 (UniProt O94776) 0.026
NONO (UniProt Q15233) -0.006
NCAPG2 (UniProt Q86XI2) 0.016
NF1 (UniProt P21359) 0.029
NIPSNAP3A (UniProt Q9UFN0) -0.04
PAN2 isoform 2 (UniProt Q504Q3) 0.03
NUP205 (UniProt Q92621) 0.038
NBN (UniProt O60934) 0.037
NCAPD2 (UniProt Q15021) 0.016
NEK9 (UniProt Q8TD19) -0.008
NMRAL1 (UniProt Q9HBL8) 0.178
OSBP2 (UniProt Q969R2) -0.055
NLRP2 (UniProt Q9NX02) -0.04
NUF2 (UniProt Q9BZD4) 0.048
NR3C1 isoform 3 (UniProt P04150) -0.385
